Laboratory results from PubChem BioAssay AID651947 (Broad Institute, 2012).
Results with a measured potency or affinity are listed apart. Results filed as inconclusive are left out. Unmarked numbers belong to inactive results.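 How the source made its calls: active means luminescence drop in HepG2 cells whose fitted half-effect dose is at most twice the top valid dose; inconclusive means flat curve with 30 to 70% signal loss, or unreliable fit; inactive means the rest.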

Assay: cytotoxicity in HepG2 cells, dose response, cytotoxicity control, cell-based, plate reader, dry powder (AID 651947)
Conditions: HepG2 viability, ATP luminescence (CellTiter-Glo), 48 h, hits give low values

Structure (SMILES): Fc1ccc(CSc2nnc(-c3ccccc3)o2)cc1
- max activity (at 0.38 µM): 22%
- max activity (at 12 µM): -25.4%
